From PubChem BioAssay (NCATS)
Records with an inconclusive call do not appear. Where a call stands in place of a potency, no number is given. Activity calls are given as the source filed them. Calls follow the shape of the dose curve; as a rule, active = well fitted inhibition curve with a large enough effect; inconclusive = small, poorly fitted or top-dose-only effect; inactive = flat fitted curve, though single readings scatter.

How the values were obtained:
Test in all cases: qHTS profiling for inhibitors of Plasmodium falciparum proliferation (AID 504749); also: nearly all actives have a fitted effect of over 60% in size
Settings in all cases: P. falciparum in erythrocytes, SYBR Green DNA, 72 h; series mostly up to 28.7 µM
[1] = tested on: N140
Method in brief: (§1)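 Fluorescence of SYBR Green-bound parasite DNA, read at 485/535 nm, served as the growth measure. Infected erythrocytes were cultured with compound 72 h; artemisinin (0.29 uM) and DMSO wells defined the normalization range.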

[2] = tested on: P93_24
Method in brief: as §1

[3] = tested on: P94_40
Method in brief: as §1

[4] = tested on: PAD
Method in brief: as §1

[5] = tested on: PC15
Method in brief: as §1

[6] = tested on: PC26
Method in brief: as §1

[7] = tested on: PC49
Method in brief: as §1

[8] = tested on: SC27B
Method in brief: as §1

[9] = tested on: TAB109
Method in brief: as §1

[10] = tested on: TAB113
Method in brief: as §1
Potency is read from the fitted curve at half-maximal effect.

| Compound | Potency [1] | Potency [2] | Potency [3] | Potency [4] | Potency [5] | Potency [6] | Potency [7] | Potency [8] | Potency [9] | Potency [10] |
| --- | --- | --- | --- | --- | --- | --- | --- | --- | --- | --- |
| O=NN(CCCl)C(=O)NC1CCCCC1 | inactive | inactive | inactive | inactive | inactive | inactive | inactive | inactive | inactive | inactive |
| C1CCC(C(CC2CCCCN2)C2CCCCC2)CC1 (configuration not stated) | 10 µM (active) | 12.6 µM (active) | 11.2 µM (active) | 6.31 µM (active) | 5.01 µM (active) | 7.57 µM (active) | 2.82 µM (active) | 7.94 µM (active) | 5.62 µM (active) | 6.31 µM (active) |
| C[C@]12C=CC(=O)C=C1CC[C@@H]1[C@@H]2C(=O)C[C@@]2(C)[C@H]1CC[C@]2(O)C(=O)CO | inactive | inactive | inactive | inactive | inactive | inactive | inactive | inactive | inactive |  |
| CCc1cc(C(N)=S)ccn1 | inactive | inactive | inactive | inactive | inactive | inactive | inactive | inactive | inactive | inactive |
| Nc1nc(N)nc(-c2cc(Cl)ccc2Cl)n1 | inactive | inactive | inactive | inactive | inactive | inactive | inactive | inactive | inactive | inactive |
| Nc1nc(N)c2nc(CNc3ccc(C(=O)NC(CCC(=O)O)C(=O)O)cc3)cnc2n1 (configuration not stated) | inactive | inactive | inactive | inactive | inactive | inactive | inactive | inactive | inactive | inactive |
| CN1CCN(c2c(F)cc3c(=O)c(C(=O)O)cn(CCF)c3c2F)CC1 | inactive | inactive | inactive | inactive | inactive | inactive | inactive | inactive | inactive | inactive |
| CC(C)(Sc1cc(C(C)(C)C)c(O)c(C(C)(C)C)c1)Sc1cc(C(C)(C)C)c(O)c(C(C)(C)C)c1 | inactive | inactive | inactive | inactive | inactive | inactive | inactive | inactive | inactive | inactive |
| CCC(C)(C)c1ccc(CC(C)CN2C[C@@H](C)O[C@@H](C)C2)cc1 (some centres not stated) | inactive | inactive | inactive | inactive | inactive | inactive | inactive | inactive | inactive | inactive |
| CN(CCOc1ccc(CC2SC(=O)NC2=O)cc1)c1ccccn1 (configuration not stated) | inactive | inactive | inactive | inactive | inactive | inactive | inactive | inactive | inactive | inactive |
| CC1=NN(c2ccccc2)C(=O)C1 | inactive | inactive | inactive | inactive | inactive | inactive | inactive | inactive | inactive | inactive |
| Cc1cccc(N(C)C(=S)Oc2ccc3ccccc3c2)c1 | inactive | inactive | inactive | inactive | inactive | inactive | inactive | inactive | inactive | inactive |
| CC(C)Cn1cnc2c(N)nc3ccccc3c21 | inactive | inactive | inactive | inactive | inactive | inactive | inactive | inactive | inactive |  |
| CC(=O)Oc1ccccc1C(=O)Nc1ncc([N+](=O)[O-])s1 | inactive | inactive | inactive | inactive | inactive | inactive | inactive | inactive | inactive | inactive |
| CN(C)CCc1c[nH]c2ccc(CS(=O)(=O)N3CCCC3)cc12 | inactive | inactive | inactive | inactive | inactive | inactive | inactive | inactive | inactive | inactive |
| COc1nc(N)nc2c1ncn2[C@@H]1O[C@H](CO)[C@@H](O)[C@@H]1O | inactive | inactive | inactive | inactive | inactive | inactive | inactive | inactive | inactive | inactive |
| COc1cc([C@@H]2c3cc4c(cc3[C@H](O)[C@H]3COC(=O)[C@H]23)OCO4)cc(OC)c1OC | 2.82 µM (active) | 2.24 µM (active) | 2.51 µM (active) | 3.55 µM (active) | 1.78 µM (active) | 8.49 µM (active) | 8.91 µM (active) | 4.47 µM (active) | 2.51 µM (active) | 3.16 µM (active) |
| CCOCC(O)COc1ccc(NC(=O)CC[S+](C)C)cc1 (configuration not stated) | inactive | inactive | inactive | inactive | inactive | inactive | inactive | inactive | inactive | inactive |
| N[C@@H](C(=O)N[C@@H]1C(=O)N2C(C(=O)O)=C(Cl)CS[C@H]12)c1ccccc1 | inactive | inactive | inactive | inactive | inactive | inactive | inactive | inactive | inactive | inactive |

| Compound | Potency [1] | Potency [2] | Potency [3] | Potency [4] | Potency [5] | Potency [6] | Potency [7] | Potency [8] | Potency [9] | Potency [10] |
| --- | --- | --- | --- | --- | --- | --- | --- | --- | --- | --- |
| CCN(C)C(=O)Oc1cccc([C@H](C)N(C)C)c1 | inactive | inactive | inactive | inactive | inactive | inactive | inactive | inactive | inactive | inactive |
| Cc1ncc([N+](=O)[O-])n1CCO | inactive | inactive | inactive | inactive | inactive | inactive | inactive | inactive | inactive | inactive |
| O=S(=O)(O)CCS | inactive | inactive | inactive | inactive | inactive | inactive | inactive | inactive | inactive | inactive |
| NC(=O)c1cccnc1 | inactive | inactive | inactive | inactive | inactive | inactive | inactive | inactive | inactive | inactive |
| Cc1ccnc2c1NC(=O)c1cccnc1N2C1CC1 | inactive | inactive | inactive | inactive | inactive | inactive | inactive | inactive | inactive | inactive |
| COc1ncnc(NS(=O)(=O)c2ccc(N)cc2)c1OC | inactive | inactive | inactive | inactive | inactive | inactive | inactive | inactive | inactive | inactive |
| CNS(=O)(=O)Cc1ccc2[nH]cc(CCN(C)C)c2c1 | inactive | inactive | inactive | inactive | inactive | inactive | inactive | inactive | inactive | inactive |
| COc1ccc(-c2ccc3cc(C(=O)O)ccc3c2)cc1C12CC3CC(CC(C3)C1)C2 | inactive | inactive | inactive | inactive | inactive | inactive | inactive | inactive | inactive | inactive |
| COc1cc(NCc2ccc3nc(N)nc(N)c3c2C)cc(OC)c1OC | 0.447 µM (active) | 0.398 µM (active) | 0.891 µM (active) | 0.316 µM (active) | 0.316 µM (active) | 0.675 µM (active) | 0.501 µM (active) | 2.24 µM (active) | 1 µM (active) | 2.51 µM (active) |
| COc1ccc2cc3[n+](cc2c1OC)CCc1cc2c(cc1-3)OCO2 | 1.26 µM (active) | 0.562 µM (active) | 0.447 µM (active) | 1 µM (active) | 2.24 µM (active) | 1.9 µM (active) | 2.51 µM (active) | 1.26 µM (active) | 0.631 µM (active) | 1 µM (active) |
| CC(C)NCC(O)c1ccc(NS(C)(=O)=O)cc1 (configuration not stated) | inactive | inactive | inactive | inactive | inactive | inactive | inactive | inactive | inactive | inactive |
| CNNCc1ccc(C(=O)NC(C)C)cc1 | inactive | inactive | inactive | inactive | inactive | inactive | inactive | inactive | inactive | inactive |
| CN(C)c1ccc(C(=C2C=CC(=[N+](C)C)C=C2)c2ccc(N(C)C)cc2)cc1 | 0.355 µM (active) | 0.316 µM (active) | 0.282 µM (active) | 0.355 µM (active) | 0.708 µM (active) | 0.849 µM (active) | 1.78 µM (active) | 0.501 µM (active) | 0.224 µM (active) | 0.355 µM (active) |
| C[C@@H](NCCCc1cccc(C(F)(F)F)c1)c1cccc2ccccc12 | 2.82 µM (active) | 6.31 µM (active) | 5.01 µM (active) | 2 µM (active) | 11.2 µM (active) | 4.78 µM (active) |  | 6.31 µM (active) | 4.47 µM (active) | 3.55 µM (active) |
| CNC1CCCN(c2c(F)cc3c(=O)c(C(=O)O)cn(C4CC4)c3c2OC)C1 (configuration not stated) | inactive | inactive | inactive | inactive | inactive | inactive | inactive | inactive | inactive | inactive |
| Cc1noc(NS(=O)(=O)c2ccc(N)cc2)c1C | inactive | inactive | inactive | inactive | inactive | inactive | inactive | inactive | inactive | inactive |
| NC(=O)N1c2ccccc2CC(=O)c2ccccc21 | inactive | inactive | inactive | inactive | inactive | inactive | inactive | inactive | inactive | inactive |
| NC(N)=NC(N)=NCCc1ccccc1 | inactive | inactive | inactive | inactive | inactive | inactive | inactive | inactive | inactive | inactive |
| Nc1[nH]c(=O)ncc1F | inactive | inactive | inactive | inactive | inactive | inactive | inactive | inactive | inactive | inactive |
